Test results taken from PubChem BioAssay (NCATS).
Inconclusive results are not listed. Active and inactive are the calls of the source. Calls come from the whole dose curve.

Assay: VSVG counterscreen qHTS to identify inhibitors of SARS-CoV-2 cell entry (AID 1645847); note: nearly all actives have a fitted effect of over 65% in size
Conditions: VSV-G pseudotyped particle entry, luciferase; series mostly up to 57.2 µM
Procedure, shortened: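 HEK293-ACE2 cells (Expi293F, human ACE2) pretreated 1 h with compound, then infected with MLV-based VSV-G pseudotyped particles for 48 h at 37 C; luciferase luminescence normalized to VSV-G PP and bald PP wells.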
Potency is the fitted concentration of half-maximal effect.

Row | Structure (SMILES) | Potency
1 | O=C1C(=O)c2ccccc2C(O)=C1C1CCC(c2ccc(Cl)cc2)CC1 (centres undefined) | 9.61 µM (active)
2 | Nc1ncn([C@@H]2O[C@H](CO)[C@@H](O)[C@H]2O)c(=O)n1 | 19.2 µM (active)
3 | COC(=O)C1=C(C)NC(C)=C(C(=O)OCC(C)C)C1c1ccccc1[N+](=O)[O-] (centres undefined) | 5.41 µM (active)
4 | OCCN1C[C@H](O)[C@@H](O)[C@H](O)[C@H]1CO | 4.29 µM (active)
5 | O=C1CCc2ccc(OCCCCN3CCN(c4cccc(Cl)c4Cl)CC3)cc2N1 | 13.6 µM (active)
6 | COc1cccc2c1C(=O)c1c(O)c3c(c(O)c1C2=O)C[C@@](O)(C(=O)CO)C[C@@H]3O[C@H]1C[C@H](N)[C@H](O)[C@H](C)O1 | 0.152 µM (active)
7 | O=C(O)c1ccc(-n2nc(-c3ccccc3O)nc2-c2ccccc2O)cc1 | 24.1 µM (active)
8 | COC(=O)Nc1nc2ccc(C(=O)c3cccs3)cc2[nH]1 | 0.152 µM (active)
9 | CCCCNc1ccc(C(=O)OCCOCCOCCOCCOCCOCCOCCOCCOCCOC)cc1 | 21.5 µM (active)
